The results in this text go back to PubChem BioAssay (NCATS).

The structures appear in SMILES notation. Records with an inconclusive call do not appear. Entries that show only a call come without a potency. Values without a mark were called inactive. Activity calls are given as the source filed them. Calls come from the whole dose curve; as a rule, active = well fitted inhibition curve with a large enough effect; inconclusive = small, poorly fitted or top-dose-only effect; inactive = flat fitted curve, though single readings scatter.
Note: nearly all actives have a fitted effect of over 60% in size.

The test system of one assay is NIH3T3. The assay can be described thus: Cytotoxic Profiling of Annotated Libraries Using Quantitative High-Throughput Screening (AID 1296008). Note: potency is the fitted concentration of half-maximal effect. Conditions: Five cell lines viability, CellTiter-Glo ATP luminescence, 48-72 h; max response: stronger effect = lower value. A digest of the protocol: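 Cells exposed to compounds for 48 or 72 hr at 37 degrees Celsius. Viability read as ATP-coupled luminescence with CellTiter-Glo after 10 min at room temperature.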
Background: Cellular ATP, detected with luciferase, serves as a proxy for viable cell number.
`O=[N+]([O-])c1cc([N+](=O)[O-])c2ccccc2c1`: the max response is 4.23%.
Same read-out and setting: the value for `c1cc2ccc3cccc4ccc(c1)c2c34` was -19.4%.
For `CC(C)[C@H]1C(=O)N[C@H](CO)Cc2c[nH]c3cccc(c23)N1C`, the max response is -1.36%.
`CC(=O)O[C@@]12CO[C@H]1C[C@H](O)[C@@]1(C)C(=O)[C@H](O)C3=C(C)[C@@H](O)C[C@@](O)([C@@H](OC(=O)c4ccccc4)[C@@H]21)C3(C)C`: the Potency was 14.8 µM (active).
As for `COc1nn(CSP(=S)(OC)OC)c(=O)s1`, the max response was -0.106%.
Turning to `N=c1c2c(-c3ccccc3)c(-c3ccccc3)n(Cc3ccccc3)c2ncn1C1CCC(O)CC1` (stereo not drawn), the max response is -14.3%.
`C[C@]12COC(=O)C[C@@H]1CC[C@@H]1[C@H]2CC[C@@]2(C)[C@H]1CC[C@]2(C)O`: the max response was -1.39%.
Consider `Nc1ccc(N=Nc2ccccc2)cc1`, for which the Potency is 6.86 µM (active).
As to `COC[C@H]1OC(=O)c2coc3c2[C@@]1(C)C1=C(C3=O)[C@@H]2CC[C@H](O)[C@@]2(C)C[C@@H]1OC(C)=O`, the Potency is 16.6 µM (active).
In the case of `O=S(=O)(c1ccc(Cl)cc1)c1ccc(Cl)cc1`, the max response was -7.95%.
Same read-out and setting: the value for `CC(=CCCC1=CCC(C2=CC(=O)OC2O)OC1O)CCC1=C(C)CCCC1(C)C` (stereo not drawn) was -0.889%.
Regarding `c1ccc(CCCN2CCN(CCOC(c3ccccc3)c3ccccc3)CC2)cc1`, the Potency is 16.6 µM (active).

In another assay the test system is CRL-7250. The assay can be described thus: qHTS assay to identify novel small-molecules to repurpose for Merkel cell carcinoma treatment (AID 1296009). The following applies: MCC and control cell lines, CellTiter-Glo viability, 72 h; at 44.8 µM (top of the series) unless noted. A digest of the protocol:
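Cells were treated for 72 hr at 37 degree celsius with compounds in 8- or 11-point dose response. Viability was read by CellTiter-Glo luminescence, normalized to no-cell (cytotoxicity) and DMSO controls.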
A general note: qHTS replaces the single test concentration by a dilution series.
Turning to `COc1ccc(CCN(C)CCCOc2ccc(S(=O)(=O)c3[nH]c4ccccc4c3C(C)C)cc2)cc1OC`, the call was inactive.
For `COc1ccccc1N1CCN(CC(O)COc2cc(OC)c(OC)c(OC)c2)CC1` (stereo not drawn), the molecule was classed as inactive.
The same measure, in the same setting: the same measure for `O=C(C=Cc1ccc(/C=C/C(=O)Nc2ccc(C3=NCCN3)cc2)cc1)Nc1ccc(C2=NCCN2)cc1`: “inactive”; for `CCOc1cc(C(=O)Nc2ccc(Cl)c(-c3nc4ccccc4[nH]3)c2)cc(OCC)c1OCC`: “inactive”; for `COc1ccc2cc(CCC(C)=O)ccc2c1`: “inactive”.
Regarding `CCOC(=O)C(=O)CCCCCCl`, the molecule was classed as inactive.
The same measure, in the same setting: the same measure for `O=C(O)CCC1CCC(c2cc(F)ccc2F)(S(=O)(=O)c2ccc(Cl)cc2)CC1` (stereo not drawn): “inactive”.
In the case of `O=C1CCCC2=C1C(c1[nH]ncc1Cl)N=C(Nc1nc3ccccc3o1)N2` (stereo not drawn), the molecule was classed as inactive.
On the same count and under the same terms, the value for `COc1ccc2c(c1)c1c3n2CCN(C)C3=NCC1` was “inactive”.
With `Cc1cccc(C)c1NC(=O)c1ccccc1C(=O)O`, the result was inactive.
For `CCCCC(CC)COC(=O)c1ccc(N(C)C)cc1` (stereo not drawn), the molecule was called inactive.
As to `CC(=O)Nc1ccc(O)cc1`, the result was inactive.
As to `CC(C)OC(=O)c1cc(C(=O)OC(C)C)cc([N+](=O)[O-])c1`, the outcome is “inactive [at 92 µM]”.
With `CCc1c(C)[nH]c2c1C(=O)C(CN1CCOCC1)CC2` (stereo not drawn), the molecule was classed as inactive.
On to `Cc1cccc(Nc2nc(N[C@@H]3CCCC[C@H]3N)ncc2C(N)=O)c1`, for which the outcome was inactive.
Regarding `COc1ccc(CCN2CCN(CCCc3ccccc3)CC2)cc1OC`, the molecule was called inactive.
